Reference: PubChem BioAssay AID818 (SRMLSC, 2007)
Hit rate of the full screen: of about 140,000 compounds, about 2,100 (1.5%) were called active. The sample holds actives, similar compounds and a random draw of the others, so the mix is not that of the screen. A number with no mark means an inactive call.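 The calls were made as follows: active = viability at or under a set limit, the compound median less 4 SD (cut at about 6% in these data); inactive = the rest.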

Assay: primary screen for growth suppressors in beta-catenin knockout HCT116 cells (colon tumor, human) (AID 818);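 also: 0% = Hyamine 1622 control at 20 µM and 100% = untreated cell control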
Details: CellTiter-Glo, 60 h, at 10 µM, stronger effect = lower value
For C=CCOc1c(Br)cc(/C=N\n2nnnc2N)cc1OC, the viability was 85.3%. In the case of N#CC1=C(N)Oc2c(sc3ccccc23)C1c1ccco1 (stereo unspecified), the viability is reported as 3.24% (active). In the case of C=CCn1c(SCc2ccc(Cl)c(Cl)c2)nnc1C(CO)NC(=O)c1ccc(OC)cc1 (stereo unspecified), the viability is reported as 90.7%. With O=C(CN1C(=O)C2C3CCC(C3)C2C1=O)Oc1ccc2ccccc2c1 (stereo unspecified) the viability was 85.5%. With Cc1ccc(C)c(NC(CC(=O)c2ccccc2)C(=O)OCC(=O)c2cccs2)c1 (stereo unspecified) the viability was 86.5%. O=C(CCCN1C(=O)/C(=C/c2ccco2)SC1=S)Nc1ccccc1 gave a viability of 25.7%. For CCOc1ncccc1C(=O)N(CC)CC(=O)Nc1ccc(NC(C)=O)cc1, the viability was 104%. In the case of O=C(CC(O)(C(F)(F)F)C(F)(F)F)Nc1ccc(Cl)c(Cl)c1, the viability is reported as 2.26% (active). For COc1ccc(C(CC(=O)O)NC(=O)Cc2ccccc2)cc1 (stereo unspecified), the viability was 96.5%. CCCCn1c(O)c(N=NC(=O)Cn2c(C(F)(F)F)nc3ccccc32)c2ccccc21 showed a viability of 93.1%. In the case of O=C1CCCC2=C1C(c1ccccc1)n1c(s/c(=C/c3cccc(F)c3)c1=O)=N2 (stereo unspecified), the viability is reported as 83.9%. For CSCC[C@H](NC(=O)OC(C)(C)C)C(=O)N/N=C/c1cc2ccc(C)cc2nc1Cl, the viability was 1.02% (active). O=C(Cc1cccc2ccccc12)NCCC1=CCCCC1 showed a viability of 85.5%. For CCN1/C(=C/c2ccc3ccc(C)cc3[n+]2CC)Sc2ccccc21, the viability was 2.41% (active). Work on Cc1cccc(CSc2ccc(-c3cccs3)nn2)c1 yielded a viability of 75.7%. Work on O=C(Nc1c2c(nc3ccccc13)CCCC2)c1ccccc1Br yielded a viability of 83.6%. In the case of Cc1nc(N2CCCC2C(=O)O)c2oc3ccccc3c2n1 (stereo unspecified), the viability is reported as 95.6%. Work on COc1ccccc1N1CCN(Cc2nnnn2CCc2ccccc2)CC1 yielded a viability of 82.5%. CCC1(C(=O)c2ccccc2)C(c2cccc([N+](=O)[O-])c2)C1(C(=O)OC)C(=O)OC (stereo unspecified) gave a viability of 82.6%. For Cc1coc2c(O)cc3c(c12)OC1(N2CCCCC2)C(=O)NCCCC31 (stereo unspecified), the viability was 2.34% (active). In the case of CCOC(=O)NN1C(=O)c2ccccc2NC1c1cccc(O)c1 (stereo unspecified), the viability is reported as 106%. Compound CNC(=O)/C(C#N)=C/c1c(F)cccc1Cl has a viability of 74.3%. Work on COc1cccc(/C=N/NC(=O)CNC(=O)c2ccc(S(=O)(=O)N3CCOCC3)cc2)c1OC yielded a viability of 90.8%. In the case of COc1cccc(/C=N/Nc2ncc(C(F)(F)F)cc2Cl)c1O, the viability is reported as 2.51% (active). For COc1ccc(CC(=O)Nc2ccc(-c3nnc(-c4ccc(C)cc4)o3)cc2)cc1, the viability was 5.04% (active). COc1ccc(/C(C)=N/NC(=O)CCC(=O)Nc2ccc(Cl)cc2Cl)c(OC)c1 showed a viability of 91.2%. With S=C(Nc1cccc(Cl)c1)Nc1ccc2cn[nH]c2c1 the viability was 77.5%. For CCCC(NS(=O)(=O)c1ccc(OC)cc1)C(=O)O (stereo unspecified), the viability was 92.4%. CCOC(=O)c1cc2n(c1C)-c1ccccc1C2=O showed a viability of 90.9%. In the case of COc1ccccc1OCc1ccc(C(=O)N2CCN(C)CC2)o1, the viability is reported as 101%. Compound COC(=O)Cn1c(=NC(=O)c2cc(OC)c(OC)c(OC)c2)sc2cc(OC)ccc21 has a viability of 81.5%. For CC(Nc1nc(N2CCCC2)nc2ccccc12)c1ccccc1 (stereo unspecified), the viability was 1.19% (active). O=C(Nc1cc(N2CCOCC2)ncn1)NC1(C(F)(F)F)Oc2ccc(Cl)cc2O1 (stereo unspecified) showed a viability of 76.8%. With CC(=O)c1sc(NC(=O)c2cccc3ccccc23)nc1C the viability was 87.1%. C=CCn1c(SCC(N)=O)nnc1-c1cc2c(s1)CCC(CC)C2 (stereo unspecified) showed a viability of 91.1%. For COc1ccc(C2=NN(C(=O)c3cccnc3)C(c3ccccc3)C2)cc1 (stereo unspecified), the viability was 100%. For Cc1ccn(CC(=O)N2N=C(C(F)F)CC2(O)C(F)F)n1 (stereo unspecified), the viability was 101%. For CC(C)(C)CC(C)(C)NCC(O)COCCOc1ccc(Br)cc1 (stereo unspecified), the viability was 1.6% (active). With C=CCn1c(CCNC(=O)c2cccs2)n[nH]c1=S the viability was 99.3%. Cc1[nH]n(-c2ccc(Cl)cc2)c(=O)c1/C=N/n1c(C)nc2ccccc2c1=O gave a viability of 22.4%. For OC(CNCC1CCCO1)Cn1c2ccc(Br)cc2c2cc(Br)ccc21 (stereo unspecified), the viability was 1.48% (active). O=C(c1ccc(S(=O)(=O)c2ccccc2)cc1)N1CCCCCC1 showed a viability of 93.2%. CC(C)(C)c1nnc(N/N=C/c2ccc(O)cc2)n(N)c1=O showed a viability of 90.8%. Compound COc1ccc(C2CC(c3ccccc3)=NN2C(=O)c2ccc(Cl)c([N+](=O)[O-])c2)cc1 (stereo unspecified) has a viability of 10.9%. In the case of CCOC(=O)c1nn(-c2ccccc2F)c2nc(Nc3ccccc3)cc(=O)n12, the viability is reported as 94.3%. Work on Cc1nc2ccccc2cc1O yielded a viability of 92.2%. CCOC(=O)CN(Cc1ccc(OC)c(OC)c1)S(=O)(=O)c1ccc(OC)cc1 gave a viability of 91.4%. With Cc1nc(Cl)c2oc3ccccc3c2n1 the viability was 2.84% (active). In the case of CC(C)OCCCNc1ncnc2c1[nH]c1ccc(F)cc12, the viability is reported as 9.7%. For N=c1n(CCc2ccccc2)c2ccccc2n1Cc1ccccc1F, the viability was 3.71% (active). Compound CCOc1ccc2nc(NC(=O)c3cc([N+](=O)[O-])ccc3N3CCOCC3)sc2c1 has a viability of 39.5%. Compound O=C(Nc1ccccc1F)c1ccccc1-c1ccc(C(F)(F)F)cc1 has a viability of 77.4%. O=C(CN1CCN(c2ccc(O)cc2)CC1)NC1CCCc2ccccc21 (stereo unspecified) gave a viability of 74%. Compound COc1ccc(S(=O)(=O)Nc2ccc(O)c(Sc3nc4ccccc4s3)c2)cc1 has a viability of 82.2%. For N#C/C(=C(/O)COc1cccc2ccccc12)c1nc2ccccc2[nH]1, the viability was 79.3%. With N#Cc1cccc(NC(=O)COC(=O)c2ccccc2C(=O)c2ccc(Cl)c([N+](=O)[O-])c2)c1 the viability was 3.2% (active). With CCC(C(=O)OCCN(CC)CC)c1ccccc1 (stereo unspecified) the viability was 106%. In the case of CN(Cc1ccccc1)Cc1ccccc1F, the viability is reported as 83%. Work on Oc1ccc(Cl)cc1/C=N/c1nc2ccccc2[nH]1 yielded a viability of 89.3%. Compound O=C(Cn1nnc(-c2ccccc2)n1)N/N=C/c1ccc(-c2ccc(Cl)cc2)o1 has a viability of 80.7%. In the case of COc1ccccc1N1CCN(C(=O)C(=O)N/N=C/c2ccccc2F)CC1, the viability is reported as 104%.
